# Results from PubChem BioAssay.
# Several values for one entry are separate records, joined by “and”; a condition that tells them apart may be missing. Identical values can stand only once. Activity calls are given as the source filed them.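 Rule for the calls, unless noted: active = compounds whose cell count with miR-34 switched on is under 0.7 times the count with it off; inactive = the rest.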
# Key:
# [1] = test system: Aerobactin synthetase IucA (Klebsiella pneumoniae); test: IucA aerobactin synthetase inhibitors, biochemical, Tocris library, absorbance (AID 1345561; call rule not given here;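 note: 100% = enzyme without compound and 0% = no enzyme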); details: purified IucA enzyme assay, absorbance (OD) read-out; stronger effect = lower value;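 tested at 8 µM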
# [2] = sensitizers of A549 cells to miR-34 induction, primary screen, imaging, A549 dox-inducible miR-34, nuclei and caspase counts (AID 1347080); details: A549 miR-34 inducible, Hoechst nuclei count, 48 h
# [3] = viability rescue of complex I mutant cybrids, primary screen, cell-based, galactose medium, ATP luminescence (AID 1645843;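 active = z-score of at least 1.8 in each of two replicates, scored against plate mean and spread of sample wells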;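 note: positive z means more ATP and so rescue of galactose-driven cybrid death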); details: complex I mutant cybrid cells, 72 h, stronger effect = higher value
# [4] = stronger effect = lower value, cell number ratio, induced over uninduced
# [5] = measured here: relative caspase fold change +Dox/-Dox
# [6] = measured here: total cells with miR-34 induction, stronger effect = lower value
# [7] = measured here: total cells without miR-34 induction
SMILES,remaining activity [1],"fold change [2, 4]","fold change [2, 5]","cell count [2, 6]","cell count [2, 7]",z-score [3]
N[C@H](C(=O)O)c1ccc(O)c(C(=O)O)c1,98.7% (inactive),0.912 (inactive),0.711,8900,9760,-0.325 (inactive)
COC(=O)C1=C(C)NC(C)=C(C(=O)NCCCN2CCC(c3ccccc3)(c3ccccc3)CC2)C1c1ccc([N+](=O)[O-])cc1 (stereo not drawn),98% (inactive),0.668 (active),1.88,294,441,-0.7 (inactive)
O=[N+]([O-])c1cccc2c[nH]nc12,110% (inactive),0.915 (inactive),0.873,7800,8520,-0.1 (inactive)
CCn1c(=O)n(C2=C(CO)CN(CC3CCCCCCC3)CC2)c2ccccc21,102% (inactive),0.951 (inactive),1.46,7150,7510,-0.665 (inactive)
Clc1cccc(C=NC=Nc2cccc(Cl)c2)c1,117% (inactive),0.902 (inactive),0.788,8200,9090,0.99 (inactive)
C=CCN1CCN(c2nc3ccccc3nc2C#N)CC1,112% (inactive),0.901 (inactive),1.37,8950,9930,0.335 (inactive)
COc1cc(COc2cc(N)c(Cl)cc2C(=O)CCC2CCN(CCNS(C)(=O)=O)CC2)cc(OC)c1,100% (inactive),0.842 (inactive),1.5,3930,4660,-0.81 (inactive)
CN(C)c1nc(N)c(C(=O)Nc2cccnc2)nc1Cl,113% (inactive),0.904 (inactive),1.39,5930,6560,0.61 (inactive)
O=C(O)c1ccc(/C=C2/SC(=S)N(c3cccc(C(F)(F)F)c3)C2=O)cc1,83.1% (inactive),0.837 (inactive),1.71,8080,9650,-0.215 (inactive)
c1ccc(C(O[C@@H]2CCCN(CCc3ccc4c(c3)OCO4)C2)c2ccccc2)cc1,119% (inactive),0.989 (inactive),1.1,8350,8440,-0.585 (inactive)
CC(C)N1Cc2cc(S(C)(=O)=O)ccc2N(CCN2CC=C(c3c[nH]c4cc(F)ccc34)CC2)S1(=O)=O,110% (inactive),0.929 (inactive),1.15,6990,7530,0.12 (inactive)
CCCn1c(=O)[nH]c2nc(-c3ccc(S(=O)(=O)O)cc3)[nH]c2c1=O,93.6% (inactive),0.829 (inactive),2.26,7230,8720,1.45 (inactive)
CSc1cc2c(cc1C(F)(F)F)N(C(=O)Nc1cccnc1)CC2,112% (inactive),0.921 (inactive),0.728,9460,10300,0.05 (inactive)
CC(C)(C)n1nc(-c2cccc3ccccc23)c2c(N)ncnc21,117% (inactive),0.947 (inactive),1.81,3180,3350,-0.105 (inactive)
CC(C)n1nnc2cc(C(=O)O)ccc21,115% (inactive),0.911 (inactive),1.97,7770,8530,0.275 (inactive)
COC(=O)c1sccc1S(=O)(=O)Nc1ccc(Nc2ccccc2)cc1OC,87.9% (inactive),0.862 (inactive),1.31,6450,7480,-0.495 (inactive)
CO[C@]12C[C@@H](COC(=O)c3cncc(Br)c3)CN(C)[C@@H]1CC1=CN(C)C3C=CC=C2C13 (stereo partly drawn),107% (inactive),0.94 (inactive),0.794,7700,8200,0.455 (inactive)
Cc1cc(C)c(S(=O)(=O)Nc2cccc(C(F)(F)F)c2)c(C)c1,107% (inactive),0.995 (inactive),0.922,5690,5720,-0.605 (inactive)
CSc1nc(NC2CCCC2)c([N+](=O)[O-])c(NC2CCCC2)n1,104% (inactive),0.932 (inactive),1.24,7100,7620,-0.215 (inactive)
N#C/C(=C\c1ccc(O)c(O)c1)C(=O)OCCc1cccs1,110% (inactive),0.871 (inactive),1.36,8430,9690,-0.59 (inactive)
Cc1nc2c(O)cccc2c(=O)[nH]1,117% (inactive),0.957 (inactive),0.648,9130,9530,-0.215 (inactive)
CS/C(N)=C(C#N)/C(C#N)=C(\N)SC,109% (inactive),0.85 (inactive),1.19,8330,9800,-0.595 (inactive)
C[C@@H](CN1CCC(n2c(=O)[nH]c3cc(Cl)ccc32)CC1)NC(=O)c1ccc2ccccc2c1,106% (inactive),1.11 (inactive),0.89,3940,3560,-1.04 (inactive)
CC(C)c1ccccc1S(=O)(=O)c1cc(N)c2ncccc2c1[N+](=O)[O-],94.3% (inactive),0.871 (inactive),1.36,6170,7090,-0.685 (inactive)

SMILES,remaining activity [1],"fold change [2, 4]","fold change [2, 5]","cell count [2, 6]","cell count [2, 7]",z-score [3]
COc1cccc(C=NC=Nc2cccc(OC)c2)c1,120% (inactive),0.917 (inactive),0.661,8640,9420,-0.08 (inactive)
CC(=Nc1ccccc1N)c1c(C)cc(=O)n(O)c1O,117% (inactive),1.16 (inactive),0.955,3450,2970,-0.105 (inactive)
O=C(c1ccc(F)cc1)C1CCN(CCCCc2ccccc2)CC1,113% (inactive),0.877 (inactive),1.29,8620,9830,-0.88 (inactive)
Cc1ccc(/C=C2\CNC/C(=C\c3ccc(C)cc3)C2=O)cc1,95.5% (inactive),0.9 (inactive),0.964,500,556,-0.645 (inactive)
CC[C@@H]1Cn2c(c3nc(-c4ccccc4)nc-3n(C)c2=O)N1,108% (inactive),0.901 (inactive),1.44,7600,8440,-0.165 (inactive)
Cc1c(NC(=O)N2CCOCC2)ccc2c1c1ccccc1n2C(C)C,122% (inactive),0.891 (inactive),1.37,8260,9270,1.14 (inactive)
N[C@@H](CSS(=O)(=O)O)C(=O)O,94.5% (inactive),0.893 (inactive),0.93,8240,9220,-0.57 (inactive)
CC1=C(/C=C/C(=C/C=C/C(C)=C/C(=O)O)c2ccc(C)cc2)C(C)(C)CCC1,105% (inactive),0.936 (inactive),1.77,6950,7420,0.99 (inactive)
N[C@H](C(=O)O)c1ccc(C(=O)O)c(O)c1,95.5% (inactive),0.931 (inactive),0.823,8860,9520,-0.145 (inactive)
NC(=O)N/N=C/c1ccc(Oc2ccc(F)cc2)cc1,94.3% (inactive),0.798 (inactive),2.22,7090,8890,0.135 (inactive)
Cc1ccc(CC2(O)CCN(CCOc3ccc(O)cc3)CC2)cc1,89.8% (inactive),0.939 (inactive),2.38,7760,8270,-0.49 (inactive)
CCC(=O)OCN1C(=O)C=CC1=O,92.2% (inactive),0.956 (inactive),1.17,9240,9660,-0.205 (inactive)
COc1cc(N)c(Cl)cc1C(=O)CCC1CCN(CCNS(C)(=O)=O)CC1,97.5% (inactive),0.928 (inactive),0.69,9240,9960,1.25 (inactive)
CN(CC[C@@H](Oc1ccc(-c2ccccc2)cc1)c1ccc(F)cc1)CC(=O)O,116% (inactive),0.898 (inactive),1.24,7970,8870,0.455 (inactive)
c1ccc(CN2CCC3(CCc4ccccc43)CC2)cc1,97.3% (inactive),0.952 (inactive),0.584,8830,9280,0.76 (inactive)
COc1ccc(NC(=O)c2ccc(-c3ccc(-c4noc(C)n4)cc3C)cc2)cc1OCCN(C)C,128% (inactive),1.2 (inactive),1.18,1160,962,-0.765 (inactive)
Cc1ccccc1N1CCN(S(=O)(=O)CC23CCC(C[C@@H]2NC(=O)[C@@H](N)CCS(C)(=O)=O)C3(C)C)CC1 (stereo partly drawn),82.6% (inactive),0.868 (inactive),1.54,7420,8540,-0.14 (inactive)
N#Cc1cc2[nH]c(=O)c(=O)[nH]c2cc1[N+](=O)[O-],113% (inactive),0.891 (inactive),1.62,9010,10100,0.095 (inactive)
CCc1ccccc1OC[C@@H](O)CN[C@H]1CCCc2ccccc21,106% (inactive),0.986 (inactive),0.799,4870,4940,-0.74 (inactive)
CC(=O)N[C@H](Cc1c[nH]c2ccccc12)C(=O)OCc1cc(C(F)(F)F)cc(C(F)(F)F)c1,106% (inactive),0.923 (inactive),0.896,8110,8790,-0.035 (inactive)
Nc1nc2c(ccc3ccccc32)s1,121% (inactive),0.908 (inactive),1.66,8670,9550,0.415 (inactive)
CCCCCCCCCCCCCCCC(=O)C(F)(F)F,108% (inactive),1.01 (inactive) and 0.961 (inactive),0.782 and 1.06,5680 and 8900,5630 and 9260,-0.105 (inactive)
CC(=O)N(OCc1ccccc1)[C@@H]1c2cc(C#N)ccc2OC(C)(C)[C@H]1O,105% (inactive),0.887 (inactive),0.973,8320,9380,0.705 (inactive)
CC[C@@H](C)[C@H]1O[C@]2(CC[C@@H]1C)C[C@@H]1C[C@@H](C/C=C(\C)[C@@H](O[C@H]3C[C@H](OC)[C@@H](O[C@H]4C[C@H](OC)[C@@H](O)[C@H](C)O4)[C@H](C)O3)[C@@H](C)/C=C/C=C3\CO[C@@H]4[C@H](O)C(C)=CC(C(=O)O1)[C@]34O)O2 (stereo partly drawn) (tested in a mixture with another compound),124% (inactive),0.987 (inactive),1.53,507,514,-1.04 (inactive)
